35 compounds from PubChem BioAssay AID1259341 (Broad Institute, 2017) can be followed below.

A number with no mark means an inactive call.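 The calls were made as follows: active = activity change under -35% in any replicate well, with more than 20 beads read in that well; inactive = the rest.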

Sequence of Caspase recruitment domain-containing protein 9 (Homo sapiens) + E3 ubiquitin-protein ligase TRIM62 (Homo sapiens) (Q9BVG3 whole entry, looked up, the tested form may be a part): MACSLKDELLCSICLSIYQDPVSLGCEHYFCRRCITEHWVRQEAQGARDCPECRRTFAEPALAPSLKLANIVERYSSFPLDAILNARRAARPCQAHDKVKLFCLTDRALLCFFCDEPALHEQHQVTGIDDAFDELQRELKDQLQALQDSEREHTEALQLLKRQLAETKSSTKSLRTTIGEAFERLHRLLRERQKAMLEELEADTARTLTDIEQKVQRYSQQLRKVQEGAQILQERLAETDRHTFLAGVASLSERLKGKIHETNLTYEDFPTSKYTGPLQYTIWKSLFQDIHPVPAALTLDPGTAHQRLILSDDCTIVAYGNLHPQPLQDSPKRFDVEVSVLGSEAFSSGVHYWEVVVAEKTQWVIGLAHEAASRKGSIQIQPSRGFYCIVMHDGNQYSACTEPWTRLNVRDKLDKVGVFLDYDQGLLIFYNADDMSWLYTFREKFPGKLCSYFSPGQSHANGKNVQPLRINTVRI
Sequence of Caspase recruitment domain-containing protein 9 (Homo sapiens) + E3 ubiquitin-protein ligase TRIM62 (Homo sapiens) (Q9H257 whole entry, looked up, the tested form may be a part): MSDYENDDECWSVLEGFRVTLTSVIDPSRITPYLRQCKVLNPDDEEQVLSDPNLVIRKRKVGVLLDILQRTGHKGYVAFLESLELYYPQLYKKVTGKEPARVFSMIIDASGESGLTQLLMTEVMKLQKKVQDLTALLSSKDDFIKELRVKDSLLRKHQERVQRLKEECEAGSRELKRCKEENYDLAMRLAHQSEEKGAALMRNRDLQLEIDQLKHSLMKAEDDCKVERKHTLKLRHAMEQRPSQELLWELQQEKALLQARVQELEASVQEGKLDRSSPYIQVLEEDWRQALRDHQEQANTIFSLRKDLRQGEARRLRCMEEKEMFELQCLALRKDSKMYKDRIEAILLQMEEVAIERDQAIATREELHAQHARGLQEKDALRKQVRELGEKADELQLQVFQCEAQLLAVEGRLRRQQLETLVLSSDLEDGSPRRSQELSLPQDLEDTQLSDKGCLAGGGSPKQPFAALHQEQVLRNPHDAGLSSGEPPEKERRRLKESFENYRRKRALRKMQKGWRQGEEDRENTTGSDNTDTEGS

The test has as its target Caspase recruitment domain-containing protein 9 (Homo sapiens) + E3 ubiquitin-protein ligase TRIM62 (Homo sapiens) (UniProt Q9H257+Q9BVG3). Nature of the test: disruptors of CARD9-TRIM62 binding, primary screen, cell lysate, HEK293FT lysates, Luminex bead ELISA (AID 1259341).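 Also: PE anti-Flag signal of Flag-CARD9 captured by myc-TRIM62 beads.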 The note with it: PE fluorescence, active compounds read low, concentration not given here. Background: ELISA stands for enzyme-linked immunosorbent assay.
As to `Cc1ccc2cc(CN(Cc3ccco3)S(C)(=O)=O)c(=O)[nH]c2c1`, the activity change, negative = inhibition was 5.89%.

Consider `CC(C)(C)c1ccc(-c2nc(C#N)c(NCc3ccncc3)o2)cc1`, for which the activity change, negative = inhibition was 6.53%.

For `Cc1ccc(S(=O)(=O)Nc2ccc3c(c2)C(=O)N([C@H](C)CO)C[C@H](C)[C@@H](CN(C)C(=O)C2CCCCC2)OCCCC[C@H](C)O3)cc1`, the activity change, negative = inhibition is 6.06%.

On to `CCCC(=O)NCc1ccc2c(c1)cc(C)n2C`, for which the activity change, negative = inhibition was 7.86%.

Take `CCc1nc(OCc2ccco2)c2sc3nc4c(cc3c2n1)COC(C)(C)C4`: the activity change, negative = inhibition is -2.36%.

`Cc1ccc(C)n1Nc1nc(O)cs1`: the activity change, negative = inhibition was 1.72%.

For the compound `Cc1ccc(-c2cc(C(=O)Nc3ccccn3)c3ccccc3n2)o1`, the activity change, negative = inhibition is -4.7%.

In the case of `CCc1cc2c(=O)n(Cc3ccco3)c(SC)nc2s1`, the activity change, negative = inhibition is 1.18%.

Turning to `CC(=O)c1cccc(OCC(=O)N(C)CC(=O)NCc2ccco2)c1`, the activity change, negative = inhibition is -22.5%.

With `CC1(C)Cc2c(c(N3CCOCC3)nc3sc(C(=O)NCc4ccco4)c(N)c23)CO1`, the activity change, negative = inhibition was -2.46%.

Regarding `NC(=O)C1(N2CCCCC2)CCN(c2ncc(NC(=O)c3cccs3)cc2C(=O)O)CC1`, the activity change, negative = inhibition was -9.12%.

In the case of `c1cn(CCc2noc(C3CCCC3)n2)c(-c2cc3n(n2)CCCNC3)n1`, the activity change, negative = inhibition was -12.3%.

In the case of `O=C(O)C1Oc2cc3ccccc3cc2O1`, the activity change, negative = inhibition is -13.6%.

In the case of `CCCN1CCc2nc(SCc3nc(-c4ccc(OC)cc4OC)oc3C)[nH]c(=O)c2C1`, the activity change, negative = inhibition was -0.271%.

For the compound `CC(C)C(CC(=O)NCc1ccco1)c1ccco1` (stereo not given), the activity change, negative = inhibition was -8.54%.

For the compound `CN1C(=O)C(c2ccccc2[N+](=O)[O-])C(=O)c2ccccc21` (stereo not given), the activity change, negative = inhibition was 3.98%.

On to `CCOc1ccc(CNc2nc(-c3nnc(-c4ccc(F)cc4)o3)nc3ccccc23)cc1`, for which the activity change, negative = inhibition is 14.1%.

`O=C1CC2(CCN(C(=O)Nc3ccccc3)CC2)CN1Cc1ccc(Cl)cc1`: the activity change, negative = inhibition is -3.18%.

`O=S(=O)(Nc1nc2ccccc2nc1NCc1ccco1)c1ccccc1`: the activity change, negative = inhibition is 1.68%.

As for `COc1ccc(-c2nnc(-c3nc(Nc4ccc(NC(C)=O)cc4)c4ccccc4n3)o2)cc1`, the activity change, negative = inhibition is 9.87%.

For the compound `OCc1ccc(O)c2ncccc12`, the activity change, negative = inhibition was -35%.

As to `COc1ccc(-c2nc(SCC(=O)N3CCN(c4ccccc4OC)CC3)n[nH]2)cc1`, the activity change, negative = inhibition is 23.5%.

On to `Clc1ccc2nc(CN3CCCCCC3)cn2c1`, for which the activity change, negative = inhibition is 5.28%.

In the case of `O=C(Nc1nc(-c2ccco2)c(-c2ccco2)s1)c1ccco1`, the activity change, negative = inhibition is -9.14%.

Take `C[C@H](CO)N1C[C@H](C)[C@@H](CN(C)CC2CCCCC2)OCCCC[C@H](C)Oc2ccc(NS(=O)(=O)c3ccc(F)cc3)cc2C1=O`: the activity change, negative = inhibition is -12.1%.

Consider `C[n+]1cccc2cccc(O)c21`, for which the activity change, negative = inhibition was -2.89%.

In the case of `O=C(CCN1CCOCC1)c1ccc2c(c1)OCCO2`, the activity change, negative = inhibition is 10.8%.

In the case of `CC(C)=CCC(C#N)(CC=C(C)C)C(=O)O`, the activity change, negative = inhibition is 8.02%.

On to `O=C(COc1cccnc1[N+](=O)[O-])c1ccc(Cl)s1`, for which the activity change, negative = inhibition is -9.96%.

As for `Cc1ccc(Cc2cnc(N)s2)o1`, the activity change, negative = inhibition was 18.6%.

In the case of `Fc1ccc(CSc2nnc(-c3cccnc3)n2Cc2ccco2)cc1`, the activity change, negative = inhibition was 0.116%.

Regarding `COc1ccc(-c2nc(C)c(C(C)=O)n2O)cc1OC`, the activity change, negative = inhibition was -2.22%.

Turning to `Cc1c(C(=O)OCC2CCCO2)[nH]c2c1C(=O)CC(c1ccco1)C2` (stereo not given), the activity change, negative = inhibition is -1.75%.

`Cc1scc(C(=O)NCc2ccco2)c1-c1ccccc1`: the activity change, negative = inhibition is 1.82%.

For `O=S(=O)(c1ccccc1)N1CC2CN(Cc3ccc(O)cc3)C2C1` (stereo not given), the activity change, negative = inhibition was -21%.
